Compounds with a hit are over-represented: about 11% of the library has one in this group of screens.
PLK1 PBD inh – inhibitors of human PLK1 polo-box domain binding. AID 720504. Plk1 PBD binding of FITC phosphopeptide, fluorescence polarization. 360,000 tested, 2.8% active. P53350. Potency, µM, for the others: max response, negative = inhibition, usual class: inhibitors; further: series mostly up to about 57 µM; on the % scale 0 is the no-effect control and ±100 the full control effect; nearly all actives have a fitted effect of over 65% in size
JMJD2A Tudor – inhibitors of human JMJD2A Tudor domain. AlphaScreen JMJD2A-Tudor / H3K4me3 peptide binding. AID 504339. 390,000 tested, 4.4% active. Potency, µM (top dose mostly 114 µM), without a hit: top-dose activity change, negative = inhibition, hits mostly inhibitors. O75164; further: on the % scale 0 is the no-effect control and ±100 the full control effect; nearly all actives have a fitted effect of over 50% in size
BAZ2B inh – inhibitors of human BAZ2B bromodomain; Q9UIF8; AlphaScreen BAZ2B-H3K14Ac peptide displacement; Potency, µM (titrated, usually from 114 µM), for inactives: top-dose activity change, negative = inhibition, usual class: inhibitors; 360,000 tested, 4.4% active; AID 504333; further: on the % scale 0 is the no-effect control and ±100 the full control effect; nearly all actives have a fitted effect of over 60% in size
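AlphaScreen displacement of biotin-H3(5-23)K14Ac peptide (50 nM final) from BAZ2B (50 nM final) in PBS pH 7.4, 0.01% Tween-20; complex preformed 30 min RT, then compounds (top 110 uM) 30 min RT, beads 20 min dark.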
HP1b chromo inh – blocks HP1-beta chromodomain binding to methylated histone tails. 390,000 tested, 0.56% active. AID 540317. P83916. AlphaScreen HP1-beta / biotin-H3K9me3 peptide binding. Potency, µM (titrated, usually from 114 µM), inactives show at the highest dose activity change, negative = inhibition, hits mostly inhibitors; further: nearly all actives have a fitted effect of over 70% in size
Target sequence (P83916 whole entry, looked up): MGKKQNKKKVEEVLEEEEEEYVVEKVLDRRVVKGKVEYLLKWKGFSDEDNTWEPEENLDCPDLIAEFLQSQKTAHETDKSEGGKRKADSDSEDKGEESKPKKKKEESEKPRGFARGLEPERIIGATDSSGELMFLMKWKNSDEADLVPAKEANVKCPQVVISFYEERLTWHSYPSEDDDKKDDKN
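Compound inhibition of the preformed complex between 50 nM HP1-beta and 50 nM biotinylated H3K9me3 peptide was read by AlphaScreen. Buffer was PBS pH 7.4 with 0.01% Tween-20. Incubations ran 30 min at room temperature, with 10 ug/mL donor/acceptor beads.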
VDR inh – inhibitors of human vitamin D receptor; VDR-SRC2-3 peptide fluorescence polarization, 2 h; 400,000 tested, 0.93% active; P11473; Potency, µM, for inactives: max response, negative = inhibition, actives largely listed as inhibitors; AID 504847; further: on the % scale 0 is the no-effect control and ±100 the full control effect
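The screen uses fluorescence polarization to detect compounds that interfere with recruitment of the SRC2-3 coactivator peptide to VDR; plates are read after 2 h at room temperature.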
G9a inh – G9a (human) methyltransferase inhibition. Q96KQ7. G9a H3K9 monomethylation, AlphaScreen, 2 h. Potency, µM (highest dose often 102 µM), inactives show at the top dose activity, negative = inhibition, hits mostly inhibitors. 350,000 tested, 8.8% active; further: on the % scale 0 is the no-effect control and ±100 the full control effect; nearly all actives have a fitted effect of over 75% in size
Target sequence (Q96KQ7 913-1193 limits assumed): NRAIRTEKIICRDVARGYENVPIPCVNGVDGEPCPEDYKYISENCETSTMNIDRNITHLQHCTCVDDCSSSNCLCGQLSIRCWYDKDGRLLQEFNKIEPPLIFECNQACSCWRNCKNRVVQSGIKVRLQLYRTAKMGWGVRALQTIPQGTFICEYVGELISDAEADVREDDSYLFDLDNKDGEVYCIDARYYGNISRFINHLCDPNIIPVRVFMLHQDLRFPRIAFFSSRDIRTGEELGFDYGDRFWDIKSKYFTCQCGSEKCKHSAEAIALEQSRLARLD
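AlphaScreen detection with an anti-monomethyl H3K9 antibody quantified product after a 2 h room-temperature reaction containing 500 nM biotinylated H3K9 peptide, 20 µM SAM and 20 nM enzyme, which had been preincubated 15 min with compound.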
Starred values were filed as active, the others as inactive; ? = inconclusive; · = no result given; [ ] = another dose, or the depositor's remark. The call rests on the fitted dose curve; in most records, active means well fitted curve in the direction sought with a large enough effect; inconclusive means small, poorly fitted or top-dose-only effect, or another doubt; inactive means no such curve, though single readings can be large; an effect the other way counts as inactive or inconclusive. Potency means the concentration at half of the fitted maximal effect.

SMILES	PLK1 PBD inh	JMJD2A Tudor	BAZ2B inh	HP1b chromo inh	VDR inh	G9a inh
O=C(CSc1nc2[nH]ncc2c(=O)[nH]1)NCc1ccccc1	-12%	-16%	3%	25%	-3%	3%[59 µM]
c1ccc(N2CCN(Cc3ccnc4ccccc34)CC2)cc1	-5%	56µM*	?	25%	2%	4.5µM*
CC(=O)CCc1oc2ccc(NC(C)=O)cc2c1-c1ccc(C)o1	-4%	?	?	11%	-9%	13µM*
CCCN1C(=O)c2ccccc2NC1c1ccc(Cl)cc1 (stereo unspecified)	2%	1%	-6%	38%	-2%	2%
CCCCc1ccc(NC(=S)Nc2ccc(Nc3ccc(OC)cc3)cc2)cc1	15µM*	28µM*	14µM*	?	-28%	13µM*
Cc1csc(SCc2ccc(C(=O)O)cc2)n1	3%	5%	-34%	24%	2%	45µM*
Cc1ccc(CNC(=O)CCS(=O)(=O)c2ccc(Cl)cc2)cc1	-19%	-12%	1%	33%	-9%	-17%
O=C(Nc1nc2c(F)cc(F)cc2s1)c1ccc2c(c1)OCCO2	·	?	-35%	70%[57 µM]	8%	-2%[12.7 µM]
COc1ccc(Nc2c3c(nc4ccc(NC(=O)c5ccc(F)cc5)cc24)CCCC3)cc1OC	·	56µM*	32µM*	?	-19%	?
O=C(Cc1cccs1)Nc1nnc(Cc2ccccc2)s1	27µM*	50µM*	50µM*	?	20%	?
COC(=O)c1ccccc1NC(=O)NCCc1c(C)nn(C)c1C	·	-11%	-14%	24%	9%	11%[59 µM]
Cc1ccccc1/C=N/n1c(-c2cc(-c3ccccc3)n[nH]2)n[nH]c1=S	-25%	?	0%	39%	-5%	?
Cc1ccc(S(=O)(=O)Nc2ccccc2-c2ccccc2NS(=O)(=O)c2ccc(C)cc2)cc1	?	-16%	-50%	20%	3%	-26%
CSc1nnnn1-c1ccc(Cl)cc1	3%	9%	9%	31%	-16%	·
CCOC(=O)c1ccc(N2C(=O)CC(C(=O)OC)=C2C)cc1	?	-32%	-4%	-9%	?	-39%[59 µM]
Cc1oc(-c2ccccc2Cl)nc1CS(=O)CC(=O)N1CCN(c2cccc(C(F)(F)F)c2)CC1 (stereo unspecified)	·	?	-32%	5%	12%	-49%[59 µM]
CSCC[C@H](NC(=O)c1ccc2ccccc2c1)C(=O)N1CCC2(CC1)NCCc1[nH]cnc12	-15%	?	?	6%	-20%	45µM*
CC(=O)Nc1cccc(-c2nc3ccccc3c(=O)o2)c1	-9%	-9%	1%	58%	-6%	11µM*
Cn1/c(=N/N=C/c2ccccn2)sc2ccccc21	-28%	89µM*	?	?	11%	?
COc1ccc(C(=O)NCC(c2ccco2)N2CCOCC2)cc1 (stereo unspecified)	-14%	·	·	·	·	·
CCCCCCCCCCCCCCC/C=C/[C@@H](O)[C@H](NC(=O)CCCCCCCCCCCCC)OC (tested in a mixture with another compound)	·	·	·	·	·	20µM*
CSc1cccc(N2CC(C(=O)Nc3cccc(S(=O)(=O)N4CCCC4)c3)CC2=O)c1 (stereo unspecified)	-11%	?	?	-11%	-2%	11µM*
CCC(=O)Nc1nc(N)n(-c2ccccc2)n1	-1%	-27%	?	17%	-6%	6%[59 µM]
Cc1ccc(-c2nc3ccccc3[nH]2)cc1NC(=O)/C=C/c1ccco1	-7%	?	50µM*	-21%	-9%	-6%[2.33 µM]
COc1ccc(C2=C(C)C(=O)N(Cc3ccc(C(=O)NCc4cccc(C)c4)cc3)S2(=O)=O)cc1	·	-12%	3%	-12%	-3%	36%[59 µM]
SMILES	PLK1 PBD inh	JMJD2A Tudor	BAZ2B inh	HP1b chromo inh	VDR inh	G9a inh
O=C(Nc1ccccc1)c1cnc(N2CCCCC2)c2ccccc12	·	19%	12%	44%[57 µM]	12%	49%[59 µM]
COc1ccc(-c2nc(Cn3c(SCc4ccc(C)cc4)nc4cccnc43)c(C)o2)cc1OC	·	?	?	-3%	4%	?
Cc1ccc(S(=O)(=O)N(CC(=O)N/N=C/c2ccco2)Cc2ccccc2)cc1	-3%	?	-31%	4%	2%	-9%[12.7 µM]
Cc1cc(C(=O)OCC(=O)N(C)C2CCS(=O)(=O)C2)c(C)n1-c1ccccc1 (stereo unspecified)	-4%	-25%[11.4 µM]	-29%	28%	1%	?
COc1cc(C)ccc1S(=O)(=O)NC(=O)C1(C)CCN1C(=O)Cc1ccc(Cl)cc1Cl (stereo unspecified)	-5%	·	·	·	·	·
COc1cc(OC)c(OC)cc1CN1CCN(c2ccc(F)cc2)CC1	0%	45µM*	50µM*	?	1%	28µM*
COc1cc(C(=O)N2CCN(S(=O)(=O)c3cccs3)CC2)cc(OC)c1C	-2%	79µM*	50µM*	32%	-16%	4.5µM*
c1cc2c(cc1-c1csc(NNC3=NCCCCC3)n1)OCCO2	19µM*	-26%[11.4 µM]	35µM*	?	?	6.3µM*
CCOc1ccccc1N(CC(=O)NC1CCCCC1)S(=O)(=O)c1ccccc1	-5%	-9%	-1%	8%	-2%	25µM*
CC1(C)CCN2CCC(C)(C)c3c(O)ccc1c32	-12%	56µM*	45µM*	?	?	10µM*
CCC1(C)CC2(CCCN(CCC(=O)c3ccccc3)C2)CCO1 (stereo unspecified)	?	-9%	1%	31%	2%	50µM*
COc1ccc(S(=O)(=O)c2c(Nc3ccccc3F)sc(C(=O)c3cccc(OC)c3)c2N)cc1	·	?	-22%	7%[57 µM]	-1%	6%[59 µM]
CCOc1ccc(C(=O)NCCn2cc(SCC(=O)Nc3ccc4c(c3)OCCO4)c3ccccc32)cc1	·	-21%	-28%	7%	24%	?
CCn1c(CSc2nnc(-c3ccoc3C)n2C)nc2cc(S(=O)(=O)N(C)C)ccc21	-13%	-12%	-8%	32%	-6%	50µM*
COc1ccccc1C(=O)Nc1ccnn1C1CCN(CCC(C)c2ccc(C)o2)CC1 (stereo unspecified)	-12%	-34%	-28%	-18%	-7%	7.1µM*
CC(C)c1ccc(C2CC(=O)c3cnc(N4CCc5ccccc5C4)nc3C2)cc1 (stereo unspecified)	-4%	?	1%	19%	5%	7%[59 µM]
Oc1c(Cl)cc(Cl)cc1Sc1cc(Cl)cc(Cl)c1O	·	·	50µM*	·	28µM*	?
Cc1ccc(NC(=O)C2(c3cccs3)CCOCC2)cc1Cl	·	6%	15%	55%	-4%	-3%[59 µM]
